Laboratory results: PubChem BioAssay (EPA / NIEHS)
“And” between values parts separate entries of the source, which are not always exact repeats. Equal entries are not always repeated. More than one record can exist for a structure, and the calls need not agree. The source made the active and inactive calls. Rule for the calls: active = hit-call score of the fitted dose curve at least 0.9, where 1 is the maximum; inactive = score below 0.9.

Legend:
[1] = BSK_3C_TissueFactor: BioMAP Diversity Plus: 3C Assay for Tissue Factor Biomarker Activity (AID 2282997); conditions: BioMAP 3C HUVEC, tissue factor biomarker readout; actives raise or lower the signal
How it was run: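 HUVEC were treated 24 h, then surface tissue factor measured by ELISA and fitted bidirectionally against DMSO. Parallel SRB total-protein staining assessed overt cytotoxicity at the same time point.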

[2] = BSK_3C_VCAM1: BioMAP Diversity Plus: 3C Assay for Vascular cell adhesion molecule 1 (VCAM1) Biomarker Activity (AID 2282999); conditions: BioMAP 3C HUVEC, VCAM1 ELISA, cytokine-stimulated; actives raise or lower the signal
How it was run: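 Human umbilical vein endothelial cells (3C system), biomarker read by ELISA 24 h after dosing; bidirectional fit against DMSO baseline. Cytotoxicity tracked by SRB total-protein staining in parallel cultures at biomarker time.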

[3] = BSK_4H_Eotaxin3: BioMAP Diversity Plus: 4H Assay for Eotaxin 3 Biomarker Activity (AID 2283000); conditions: primary human endothelial cells (HUVEC); actives raise or lower the signal
How it was run: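 Eotaxin-3 (CCL26) levels were measured by ELISA in HUVEC primary cultures 24 h post-dosing. Gain or loss of signal was fitted in both directions, with DMSO serving as baseline and negative control.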

[4] = read-out: Intercellular Adhesion Molecule 1 (ICAM1), ICAM1 (gene 3383); assay: BSK_3C_ICAM1: BioMAP Diversity Plus: 3C Assay for Intercellular Adhesion Molecule 1 (ICAM1) Biomarker Activity (AID 2283003); conditions: primary human endothelial cells (HUVEC); actives raise or lower the signal
How it was run: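 ICAM-1 levels measured by ELISA after HUVEC cultures in the 3C system had been dosed for 24 h. Gain or loss of signal relative to DMSO was fitted in both directions.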

[5] = BSK_3C_Proliferation: Cell Proliferation Assessment in the BioMAP Diversity Plus: 3C Assay (AID 2283006); conditions: primary human endothelial cells (HUVEC);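 note: potency may reflect either rise or fall in cell number versus DMSO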
How it was run: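 Read-out is total protein by SRB absorbance at 560 nm, taken as a proxy for relative cell number. Primary human umbilical vein endothelium cultured below confluence was dosed for 48 h, TCA-fixed and SRB-stained; curves were fitted bidirectionally versus DMSO.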

[6] = read-out: E-selectin (Homo sapiens) (UniProt P16581); assay: BSK_3C_Eselectin: BioMAP Diversity Plus: 3C Assay for Eselectin Biomarker Activity (AID 2283015); conditions: primary human endothelial cells (HUVEC); actives raise or lower the signal;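 note: cell surface E-selectin protein quantified by ELISA 24 h after dosing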
How it was run: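 Primary human umbilical vein endothelial cells (3C system), read 24 h after compound addition; E-selectin measured by ELISA. Bidirectional curve fitting against DMSO baseline; cytotoxicity by parallel SRB total-protein staining.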

[7] = read-out: Interleukin-1 alpha (IL1a), IL1A (gene 3552); assay: BSK_BE3C_IL1a: BioMAP Diversity Plus: BE3C Assay for Interleukin-1 alpha (IL1a) Biomarker Activity (AID 2283016); conditions: primary human bronchial epithelial cells; actives raise or lower the signal
How it was run: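 BE3C primary human bronchial epithelium; cpd 24 h; IL-1a by ELISA; bidirectional fit vs DMSO; parallel SRB (0.1% SRB, 10% TCA fix, 560 nm) for cytotoxicity.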

[8] = read-out: Monocyte Chemoattractant Protein-1 (MCP1), CCL2 (gene 6347); assay: BSK_3C_MCP1: BioMAP Diversity Plus: 3C Assay for Monocyte Chemoattractant Protein-1 (MCP1) Biomarker Activity (AID 2283017); conditions: primary human endothelial cells (HUVEC); actives raise or lower the signal
How it was run: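 Human umbilical vein endothelial cells (3C system) exposed to chemicals for 24 h; MCP-1 quantified by ELISA against the DMSO baseline with bidirectional fitting, and parallel SRB staining used to assess cytotoxicity.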

[9] = read-out: Human Leukocyte Antigen - DR isotype (HLADR), HLA-DRA (gene 3122); assay: BSK_3C_HLADR: BioMAP Diversity Plus: 3C Assay for Human Leukocyte Antigen - DR isotype (HLADR) Biomarker Activity (AID 2283019); conditions: primary human endothelial cells (HUVEC); actives raise or lower the signal
How it was run: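 HUVEC monoculture, HLA-DR measured by ELISA 24 h after chemical dosing. Fitted bidirectionally against DMSO baseline; parallel SRB staining assessed cytotoxicity, with 3C proliferation read by SRB at 48 h.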

[10] = read-out: Interleukin-8 (IL8), CXCL8 (gene 3576); assay: BSK_3C_IL8: BioMAP Diversity Plus: 3C Assay for Interleukin-8 (IL8) Biomarker Activity (AID 2283020); conditions: primary human endothelial cells (HUVEC); actives raise or lower the signal
How it was run: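 ELISA read-out of IL-8 from human umbilical vein endothelium, measured 24 h after chemical dosing. Activity is expressed relative to DMSO negative control, with both increases and decreases fitted.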

[11] = read-out: Monokine induced gamma interferon (MIG), CXCL9 (gene 4283); assay: BSK_3C_MIG: BioMAP Diversity Plus: 3C Assay for Monokine induced gamma interferon (MIG) Biomarker Activity (AID 2283021); conditions: primary human endothelial cells (HUVEC); actives raise or lower the signal
How it was run: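 Read-out is ELISA detection of MIG on human umbilical vein endothelial cells, taken 24 h after dosing. Gain or loss of signal was scored relative to DMSO controls using bidirectional curve fitting.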

[12] = BSK_3C_SRB: Viability Assessment in the BioMAP Diversity Plus: 3C Assay (AID 2283023); conditions: primary human endothelial cells (HUVEC);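 note: fitted both ways against DMSO so a hit may be signal rise or drop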
How it was run: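 Human umbilical vein endothelial cells in the 3C system, treated 24 h. Total protein measured by 0.1% sulforhodamine B staining after 10% TCA fixation, read at 560 nm; bidirectional fit versus DMSO.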

[13] = read-out: Matrix Metallopeptidase 1 (MMP1), MMP1 (gene 4312); assay: BSK_BE3C_MMP1: BioMAP Diversity Plus: BE3C Assay for Matrix Metallopeptidase 1 (MMP1) Biomarker Activity (AID 2283024); conditions: primary human bronchial epithelial cells; actives raise or lower the signal
How it was run: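 Human bronchial epithelial cells (BE3C system) exposed to compound for 24 h; MMP1 then quantified by ELISA. Activity was fitted in both directions relative to DMSO.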

[14] = read-out: Pselectin, SELP (gene 6403); assay: BSK_4H_Pselectin: BioMAP Diversity Plus: 4H Assay for Pselectin Biomarker Activity (AID 2283026); conditions: primary human endothelial cells (HUVEC); actives raise or lower the signal
How it was run: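 ELISA read-out of P-selectin on human umbilical vein endothelium after 24 h of dosing. Values derive from bidirectional fitting relative to DMSO. Parallel SRB protein staining flagged overt cytotoxicity.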

[15] = BSK_4H_SRB: Viability Assessment in the BioMAP Diversity Plus: 4H Assay (AID 2283027); conditions: primary human endothelial cells (HUVEC);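 note: cells exposed to compound for 24 h before staining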
How it was run: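 Human umbilical vein endothelial cells, 24 h after chemical dosing; total protein measured by 0.1% sulforhodamine B staining after 10% TCA fixation, read at 560 nm. Bidirectional fitting against DMSO.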

[16] = read-out: Urokinase-type plasminogen activator receptor (uPAR), PLAUR (gene 5329); assay: BSK_4H_uPAR: BioMAP Diversity Plus: 4H Assay for Urokinase-type plasminogen activator receptor (uPAR) Biomarker Activity (AID 2283030); conditions: primary human endothelial cells (HUVEC); actives raise or lower the signal
How it was run: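 Human umbilical vein endothelial cells in the 4H system, 24 h after chemical dosing. Cell-surface uPAR measured by ELISA, fitted in both directions versus DMSO; cytotoxicity checked by SRB total protein in parallel cultures.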

[17] = read-out: Vascular endothelial growth factor receptor 2 (Homo sapiens) (UniProt P35968); assay: BSK_4H_VEGFRII: BioMAP Diversity Plus: 4H Assay for Vascular endothelial growth factor receptor 2 (VEGFR2) Biomarker Activity (AID 2283031); conditions: primary human endothelial cells (HUVEC); actives raise or lower the signal;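 for AC50: cell-surface VEGFR2 protein level quantified by ELISA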
How it was run: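 Primary human umbilical vein endothelial cells (4H system), 24 h exposure; cell-surface VEGFR2 measured by ELISA. Bidirectional fitting versus DMSO; cytotoxicity checked in parallel by SRB total-protein staining.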

[18] = read-out: Human Leukocyte Antigen - DR isotype (HLADR), HLA-DRA (gene 3122); assay: BSK_BE3C_HLADR: BioMAP Diversity Plus: BE3C Assay for Human Leukocyte Antigen - DR isotype (HLADR) Biomarker Activity (AID 2283032); conditions: primary human bronchial epithelial cells; actives raise or lower the signal
How it was run: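 ELISA read-out of HLA-DR on human lung bronchial epithelial primary cells, measured 24 h post-dosing. Both increases and decreases were scored relative to DMSO vehicle.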

[19] = read-out: Vascular cell adhesion molecule 1 (VCAM1), VCAM1 (gene 7412); assay: BSK_4H_VCAM1: BioMAP Diversity Plus: 4H Assay for Vascular cell adhesion molecule 1 (VCAM1) Biomarker Activity (AID 2283033); conditions: primary human endothelial cells (HUVEC); actives raise or lower the signal
How it was run: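 ELISA read-out of VCAM-1 on human umbilical vein endothelium 24 hours after chemical dosing; gain or loss of signal was fitted relative to DMSO, with sulforhodamine B staining of parallel cultures flagging overt cytotoxicity.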

[20] = read-out: Interferon-gamma inducible Protein 10 (IP10), CXCL10 (gene 3627); assay: BSK_BE3C_IP10: BioMAP Diversity Plus: BE3C Assay for Interferon-gamma inducible Protein 10 (IP10) Biomarker Activity (AID 2283034); conditions: primary human bronchial epithelial cells; actives raise or lower the signal
How it was run: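 Chemical is dosed onto human lung bronchial epithelial primary cells, cultures are incubated 24 h, and IP-10 is then quantified by ELISA. Gain or loss of signal is fitted in both directions relative to DMSO.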

[21] = read-out: Monokine induced gamma interferon (MIG), CXCL9 (gene 4283); assay: BSK_BE3C_MIG: BioMAP Diversity Plus: BE3C Assay for Monokine induced gamma interferon (MIG) Biomarker Activity (AID 2283035); conditions: primary human bronchial epithelial cells; actives raise or lower the signal;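 note: MIG protein measured by ELISA in BE3C cultures after 24 h of dosing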
How it was run: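 Primary human bronchial epithelial cells treated for 24 h; MIG levels measured by ELISA, fitted bidirectionally versus DMSO. Parallel SRB total-protein staining assessed cytotoxicity.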

[22] = read-out: Plasminogen activator inhibitor-1 (PAI1), SERPINE1 (gene 5054); assay: BSK_BE3C_PAI1: BioMAP Diversity Plus: BE3C Assay for Plasminogen activator inhibitor-1 (PAI1) Biomarker Activity (AID 2283037); conditions: primary human bronchial epithelial cells; actives raise or lower the signal
How it was run: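 Primary human lung bronchial epithelial cells; chemical dosing; 24 h; PAI-1 measured by ELISA; bidirectional fit referenced to DMSO as negative control.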

[23] = read-out: urokinase plasminogen activator (uPA), PLAU (gene 5328); assay: BSK_BE3C_uPA: BioMAP Diversity Plus: BE3C Assay for urokinase plasminogen activator (uPA) Biomarker Activity (AID 2283038); conditions: primary human bronchial epithelial cells; actives raise or lower the signal
How it was run: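 Primary human bronchial epithelial cells, uPA measured by ELISA 24 h after dosing. Bidirectional change relative to DMSO; cytotoxicity checked in parallel cultures by sulforhodamine B total-protein staining.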

[24] = read-out: Urokinase-type plasminogen activator receptor (uPAR), PLAUR (gene 5329); assay: BSK_BE3C_uPAR: BioMAP Diversity Plus: BE3C Assay for Urokinase-type plasminogen activator receptor (uPAR) Biomarker Activity (AID 2283039); conditions: primary human bronchial epithelial cells; actives raise or lower the signal;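 note: cells exposed to compound for one day before measurement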
How it was run: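 Human bronchial epithelial primary cells; chemical exposure 24 h; uPAR by ELISA; bidirectional fit vs DMSO control.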

Measured: AC50

Sequence of E-selectin (Homo sapiens) (P16581 whole entry, looked up): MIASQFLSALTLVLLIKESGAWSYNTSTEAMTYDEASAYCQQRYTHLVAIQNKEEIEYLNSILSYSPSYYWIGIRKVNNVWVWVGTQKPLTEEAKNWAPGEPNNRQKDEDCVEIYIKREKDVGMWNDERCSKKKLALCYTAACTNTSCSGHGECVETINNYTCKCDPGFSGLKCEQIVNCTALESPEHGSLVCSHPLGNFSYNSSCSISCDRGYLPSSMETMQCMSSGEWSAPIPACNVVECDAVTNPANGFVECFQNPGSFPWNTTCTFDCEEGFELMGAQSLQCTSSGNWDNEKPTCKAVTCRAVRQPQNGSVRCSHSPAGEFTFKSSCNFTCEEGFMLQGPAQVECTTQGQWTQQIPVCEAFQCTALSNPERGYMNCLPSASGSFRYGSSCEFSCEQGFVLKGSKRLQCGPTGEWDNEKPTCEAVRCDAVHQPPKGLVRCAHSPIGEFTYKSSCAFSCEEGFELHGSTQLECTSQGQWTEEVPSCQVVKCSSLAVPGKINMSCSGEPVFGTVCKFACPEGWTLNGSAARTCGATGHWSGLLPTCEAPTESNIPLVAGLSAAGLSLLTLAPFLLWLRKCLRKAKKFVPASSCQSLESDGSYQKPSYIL

[Cd+2].[Cl-].[Cl-]
active: [1] 1 µM and 863 nM | [3] 35.7 µM and 32.2 µM | [5] 30.1 µM and 30 µM | [9] 17 µM and 10.9 µM | [10] 20 µM | [14] 4.97 µM | [17] 6.83 µM | [18] 20 µM | [19] 31.6 µM and 27.1 µM | [20] 20 µM | [22] 3.97 µM | [23] 29.9 µM
inactive: [2] | [4] | [6] | [7] | [8] | [10] | [11] | [12] | [13] | [14] | [15] | [16] | [17] | [20] | [21] | [22] | [23] | [24]
